# Inconclusive results are not listed. Entries that show only a call come without a potency. A number with no mark means an inactive call. Active and inactive are the calls of the source. Calls come from the whole dose curve; as a rule, active = well fitted curve in the direction sought with a large enough effect in the repeat runs; inconclusive = weak or mixed curves; inactive = no such curve, though single readings can be large; an effect the other way counts as inactive or inconclusive.
# What was measured:
# [1] = target: Luciferin 4-monooxygenase (Photinus pyralis) (UniProt P08659); assay: qHTS assay to identify small molecule inhibitors of firefly luciferase (AID 1224835); note: nearly all actives have a fitted effect of over 25% in size; note: potency is the fitted concentration of half-maximal effect
# Outline: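 Inhibition of purified Photinus luciferase is measured by luminescence. Substrate levels (D-luciferin, ATP) sit at their KM values. Each compound is tested in a concentration series.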
# [2] = qHTS assay to identify small molecule agonists of the constitutive androstane receptor (CAR) signaling pathway - cell viability counter screen (AID 1224836); note: series mostly up to about 92 µM; nearly all actives have a fitted effect of over 45% in size
# Outline: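 Fluorescence from CellTiter-Fluor indicates live cells after 23 h exposure. The human hepatoma line expresses hCAR and a CYP2B6-2.2kb reporter. Incubation medium contains 0.75 uM PK11195 (final).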
# [3] = qHTS assay to identify small molecule antagonists of the constitutive androstane receptor (CAR) signaling pathway - cell viability counter screen (AID 1224837); note: nearly all actives have a fitted effect of over 45% in size; note: potency is the fitted concentration of half-maximal effect; for activity change, negative = cytotoxicity: series mostly up to about 92 µM
# Outline: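 Fluorescence from CellTiter-Fluor served as the viability signal. Human hepatoma HepG2 cells stably bearing hCAR and CYP2B6-2.2kb received compound plus CITCO (50 nM final) for 23 hr.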
# [4] = qHTS assay to identify small molecule antagonists of the estrogen related receptor (ERR) signaling pathway from Tox21 library - cell viability counter screen (AID 1224834); note: nearly all actives have a fitted effect of over 30% in size
# Outline: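 Viability readout (CellTiter-Fluor fluorescence, 30 min at 37 C) multiplexed with the ERR assay; cells treated 17.5 h at 37 C with compounds delivered in DMSO.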
# Sequence of Luciferin 4-monooxygenase (Photinus pyralis) (P08659 whole entry, looked up): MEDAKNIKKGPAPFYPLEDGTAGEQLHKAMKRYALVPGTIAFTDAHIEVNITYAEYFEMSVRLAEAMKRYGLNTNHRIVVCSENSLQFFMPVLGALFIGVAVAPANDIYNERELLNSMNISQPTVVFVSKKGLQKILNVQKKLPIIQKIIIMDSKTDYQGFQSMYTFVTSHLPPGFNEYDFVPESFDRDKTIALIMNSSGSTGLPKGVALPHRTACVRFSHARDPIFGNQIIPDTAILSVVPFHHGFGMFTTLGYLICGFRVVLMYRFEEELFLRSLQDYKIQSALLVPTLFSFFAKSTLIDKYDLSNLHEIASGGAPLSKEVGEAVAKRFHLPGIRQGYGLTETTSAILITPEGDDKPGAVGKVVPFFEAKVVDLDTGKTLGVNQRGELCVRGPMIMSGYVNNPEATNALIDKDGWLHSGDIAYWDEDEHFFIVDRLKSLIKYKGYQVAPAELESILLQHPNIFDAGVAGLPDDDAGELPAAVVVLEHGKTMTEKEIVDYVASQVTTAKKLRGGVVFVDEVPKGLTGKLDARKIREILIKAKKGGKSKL
structure (smiles),measurement,setting,value
CCCCCCCC/C=C\CCCCCCCC(=O)N(CCO)CCO,Potency,[1],inactive
Nc1ccc(Cl)c([N+](=O)[O-])c1,Potency,[1],inactive
same,Potency,[2],inactive
same,Potency,[3],inactive
O=c1[nH]cccc1O,Potency,[1],inactive
same,Potency,[2],inactive
same,Potency,[3],inactive
CC(C)(C)c1ccc(OC2CCCCC2O)cc1 (configuration not stated),Potency,[1],31.7 µM (active)
same,Potency,[2],inactive
same,Potency,[3],inactive
ClC(c1ccccc1)(c1ccccc1)c1ccccc1,Potency,[1],inactive
same,Potency,[2],inactive
same,Potency,[3],inactive
Nc1cccnc1N,Potency,[1],inactive
CCCCCCCCCCCCN1CCCC1=O,Potency,[1],44.8 µM (active)
same,Potency,[2],inactive
same,Potency,[3],inactive
Nc1cc([N+](=O)[O-])cc(Cl)c1O,Potency,[1],inactive
same,Potency,[2],inactive
Nc1ccc(N)c([N+](=O)[O-])c1,Potency,[1],35.6 µM (active)
COc1ccc2ccccc2c1,Potency,[1],inactive
CC1=CC[C@@H](C(C)(C)O)CC1,Potency,[1],inactive
same,Potency,[2],inactive
same,Potency,[3],inactive
CC(=O)N(C)C,Potency,[1],inactive
CC(=O)Nc1ccc(N=Nc2cc(C)ccc2O)cc1,Potency,[1],3.17 µM (active)
same,Potency,[3],inactive
O=C(Nc1ccc([N+](=O)[O-])cc1)Nc1ccc([N+](=O)[O-])cc1 (tested in a mixture with another compound),Potency,[1],inactive
same,Potency,[2],inactive
same,Potency,[3],inactive
S=C1NC=NC2N=CNC12 (configuration not stated),Potency,[1],inactive
same,Potency,[2],inactive
C=CCc1cc(S(=O)(=O)c2ccc(O)c(CC=C)c2)ccc1O,Potency,[1],inactive
same,Potency,[2],inactive
same,Potency,[3],inactive
Nc1ccc(Oc2cccc(Oc3ccc(N)cc3)c2)cc1,Potency,[1],35.6 µM (active)
same,Potency,[2],inactive
same,Potency,[3],inactive
COc1cc([C@@H]2c3cc4c(cc3[C@@H](O[C@@H]3O[C@@H]5CO[C@@H](C)O[C@H]5[C@H](O)[C@H]3O)[C@H]3COC(=O)[C@H]23)OCO4)cc(OC)c1O,Potency,[1],inactive
same,Potency,[2],inactive
same,Potency,[3],inactive
CC/C=C\C/C=C\C/C=C\CCCCCCCC(=O)OC,Potency,[1],inactive
same,Potency,[2],inactive
same,Potency,[3],inactive
Nc1ccc(F)c([N+](=O)[O-])c1,Potency,[1],inactive
same,Potency,[2],inactive
same,Potency,[3],inactive
O[Si](c1ccccc1)(c1ccccc1)c1ccccc1,Potency,[1],inactive
same,Potency,[2],inactive
same,Potency,[3],inactive
C=C1C(CCl)(CCl)C2(Cl)C(Cl)C(Cl)C1(Cl)C2(Cl)Cl (configuration not stated),Potency,[1],inactive
same,Potency,[2],inactive
same,Potency,[3],inactive
O=C1Cc2ccccc2C1,Potency,[1],inactive
O=C(NCc1ncc(C(F)(F)F)cc1Cl)c1c(Cl)cccc1Cl,Potency,[1],inactive
same,Potency,[2],inactive
same,Potency,[3],inactive
CCCCCCCC1CCC(=O)O1 (configuration not stated),Potency,[1],inactive
CCC(C)(C)c1ccc(CC(C)CN2C[C@@H](C)O[C@@H](C)C2)cc1 (some centres not stated),Potency,[1],inactive
same,Potency,[2],inactive
same,Potency,[3],inactive
O=C1OC(O)C(C(Cl)Cl)=C1Cl (configuration not stated),Potency,[1],inactive
same,Potency,[2],inactive
same,Potency,[3],inactive
CCCCCCCCCC[N+](C)(CCCCCCCCCC)CCC[Si](OC)(OC)OC,Potency,[1],79.6 µM (active)
same,Potency,[2],inactive
same,Potency,[3],inactive
CC(C)(c1ccc(Oc2ccc(N)cc2)cc1)c1ccc(Oc2ccc(N)cc2)cc1,Potency,[1],22.4 µM (active)
Cc1ccc(N=Nc2c(O)ccc3ccccc23)c(C)c1,Potency,[1],13.8 µM (active)
same,Potency,[2],inactive
O=S(=O)(c1ccc(OCc2ccccc2)cc1)c1ccccc1O,Potency,[1],inactive
same,Potency,[3],inactive
CN1CC[C@H](c2c(O)cc(O)c3c(=O)cc(-c4ccccc4Cl)oc23)[C@H](O)C1,Potency,[3],0.0944 µM (active)
CCOc1ccc([N+](=O)[O-])cc1,Potency,[2],inactive
same,Potency,[3],inactive
Cc1c(Cl)c(=O)oc2cc(O)ccc12,Potency,[1],inactive
c1ccc2c(c1)-c1ccc3ccc4cccc5cc-2c1c3c45,Potency,[1],11 µM (active)
Clc1nc(C(Cl)(Cl)Cl)c(Cl)c(Cl)c1Cl,Potency,[1],inactive
same,Potency,[3],inactive
CCCCNc1ccc(NCCCC)c2c1C(=O)c1ccccc1C2=O,"viability change, negative = cytotoxic",[4],-12.4% [at 19 µM]
same,"viability change, negative = cytotoxic",[2],-17.5% [at 19 µM]
same,"activity change, negative = cytotoxicity",[3],5.61% [at 19 µM]

# Source: PubChem BioAssay (Tox21)
